46 compounds from ChEMBL document CHEMBL3988442, “University of Dundee, Small-Polar-MMV Screening Library” (2021) can be followed below.

In all, about 66,000 compounds went through this assay and about 960 (1.5%) showed an effect of 50% or more. The list comes from a sample in which strong results are over-represented; it also holds similar structures and randomly drawn compounds.

This experiment has as its system Trypanosoma brucei. Briefly: Trypanosoma brucei 72 hour study. In kind it is functional, organism-based. On the set-up: scale not given: in the data most compounds retested in dose-response had high values.

In the case of `CC(C)CN1CCC2(CCN(Cc3ccsc3)CC2)C1=O`, under “30.3 µM, […]”, the “Percent Effect” value was 2.917%.

Turning to `CC(C)CNC(=O)N1CCC2(CC1)OC(C(N)=O)Cn1ccnc12.O=C(O)C(F)(F)F` (stereo not given), the “Percent Effect” value (30.3 µM, […]) is recorded as -37.34%.

As for `COCC[C@]1(O)CCN(Cc2nnc(C)s2)C[C@H]1C`, the “Percent Effect” value (30.3 µM, […]) is -14.31%.

Take `O=C(O)C(F)(F)F.O=C(c1cccnc1)N1CCCC2(COCCN(c3ccccc3)C2)C1` (stereo not given): for the setting “30.3 µM, […]”, the “Percent Effect” value is reported as -43.99%.

Turning to `Cc1ccc(CN2CC[C@@H](O)[C@@H]2Cc2cnn(C)c2)o1.O=C(O)C(F)(F)F`, for the setting “30.3 µM, […]”, the “Percent Effect” value is -387.9%.

Turning to `CNC(=O)C1(CCCc2ccncc2)CCCCN1.Cl` (stereo not given), the “Percent Effect” value (30.3 µM, […]) is -5.403%.

As for `COCCOC1CCN(C(C(=O)O)c2ccc(OC)c(F)c2)CC1` (stereo not given), the “Percent Effect” value (30.3 µM, […]) was -2.66%.

Consider `O=C(O)c1cc(/C=C/c2cccc3ccccc23)ncn1`, for which, where the note is “30 µM, 30.03 µM”, the “Percent Effect” value amounted to 18.14%.

Take `Cn1ccnc1CN1CCC2(COCCN(S(=O)(=O)C3CC3)C2)C1` (stereo not given): under “30.3 µM, […]”, the “Percent Effect” value is recorded as 11.66%.

Turning to `Cn1ccnc1CN1CCC2(CC1)COCCN(c1ncccn1)C2`, where the note is “30.3 µM, […]”, the “Percent Effect” value was found to be 7.51%.

With `Cn1ccnc1CN1CCC2(COCCN(Cc3ccsc3)C2)C1` (stereo not given), where the note is “30 µM, 30.03 µM”, the “Percent Effect” value is 61.78%.

As to `Cc1noc(CN2C[C@H]3CC[C@@H]2CN(C2Cc4ccccc4C2)C3)n1`, the “Percent Effect” value (30 µM, 30.03 µM) came out at 16.7%.

As to `CC(=O)Nc1nc(C2CCN(C(=O)c3cccnc3)CC2)cs1`, the “Percent Effect” value (30 µM, 30.03 µM) turned out to be 31.28%.

With `Cc1noc(C)c1CN1CCc2ncnc(-c3ccc(F)cc3)c2CC1.O=C(O)C(F)(F)F`, under “30.3 µM, […]”, the “Percent Effect” value is given as -81.82%.

Regarding `Cc1ccc(S(=O)(=O)NCCNc2cc(-n3cccc3)ncn2)c(C)c1`, the “Percent Effect” value (30.3 µM, […]) was determined as 53.4%.

As for `O=S(=O)(NCCNc1cc(-n2cccc2)ncn1)c1cccs1`, the “Percent Effect” value (30.3 µM, […]) was 16.28%.

`CCS(=O)(=O)NCCNc1cc(-n2cccc2)ncn1`: for the setting “30.3 µM, […]”, the “Percent Effect” value is on record as 14.19%.

As for `CNC(=O)CN1CCCC12CCN(C(=O)c1cccc(F)c1)CC2.O=C(O)C(F)(F)F`, the “Percent Effect” value (30.3 µM, […]) is -1.054%.

As for `O=C(NCc1ccco1)[C@H]1C[C@@H]2CCN(c3nncs3)C[C@H]2O1.O=C(O)C(F)(F)F`, under “30.3 µM, […]”, the “Percent Effect” value is reported as -27.54%.

As for `COc1ccccc1NCC(=O)NCc1scnc1C`, for the setting “30 µM, 30.03 µM”, the “Percent Effect” value is -18.47%.

As for `COc1cc2nc(NCc3scnc3C)nc(N)c2cc1OC`, for the setting “30.3 µM, […]”, the “Percent Effect” value is listed as 86.68%.

As to `COc1cc2nc(NCc3cc(C)on3)nc(N)c2cc1OC`, under “30.3 µM, […]”, the “Percent Effect” value was -6.228%.

For the compound `COCCN1CCc2cc(C(=O)O)c(NCC3CC3)nc2CC1.O=C(O)C(F)(F)F.O=C(O)C(F)(F)F`, for the setting “30.3 µM, […]”, the “Percent Effect” value was -92.37%.

In the case of `CCCn1nccc1C(=O)Nc1ncc(C)s1`, under “30.3 µM, […]”, the “Percent Effect” value worked out at 83.34%.

`CCn1nccc1C(=O)Nc1nc(C)c(C(C)=O)s1`: the “Percent Effect” value (30.3 µM, […]) is listed as -2.793%.

In the case of `CCCn1nccc1C(=O)Nc1nc(C)c(C)s1`, the “Percent Effect” value (30.3 µM, […]) was 41.43%.

In the case of `COCC1CC2(CCN(Cc3ccco3)CC2)CN1C(C)C.O=C(O)C(F)(F)F.O=C(O)C(F)(F)F` (stereo not given), where the note is “30 µM, 30.03 µM”, the “Percent Effect” value was 42.98%.

Turning to `COCCn1ccnc1C1CCCN(c2cc(OC)nc(N)n2)C1` (stereo not given), for the setting “30 µM, 30.03 µM”, the “Percent Effect” value is recorded as -68.81%.

For the compound `COc1cc(N2CCCC(c3nccn3CCN(C)C)C2)nc(N)n1` (stereo not given), under “30 µM, 30.03 µM”, the “Percent Effect” value is recorded as 42.15%.

With `COc1cc(N2CCCC(c3nccn3Cc3cscn3)C2)nc(N)n1` (stereo not given), where the note is “30 µM, 30.03 µM”, the “Percent Effect” value is recorded as 59%.

As for `Cc1cccn2cc(CNCc3cccc4c3OCCCO4)nc12`, under “30.3 µM, […]”, the “Percent Effect” value is recorded as 17.5%.

For the compound `CCC[C@]12CN3C[C@](CCC)(CN(C1)C3c1[nH]c(=O)[nH]c(=O)c1C)C2=O` (stereo not given in full), the “Percent Effect” value (30 µM, 30.03 µM) was -52.93%.

With `CCc1noc(C2CCCCN2C(=O)c2cc(C)n(C)n2)n1` (stereo not given), the “Percent Effect” value (30.3 µM, […]) is on record as -3.284%.

For the compound `Cc1csc(C2CCCCN2C(=O)c2cc(C(C)C)[nH]n2)n1` (stereo not given), for the setting “10 µM”, the “Percent Effect” value is listed as -49.47%.

As for `CC(C)c1n[nH]c(C(=O)Nc2cc[nH]n2)c1Br`, the “Percent Effect” value (30 µM, 30.03 µM) is given as -42.25%.

For the compound `COc1ccccc1NC(=O)c1[nH]nc(C(C)C)c1Br`, the “Percent Effect” value (30 µM, 30.03 µM) is -9.686%.

On to `CC(C)c1n[nH]c(C(=O)NC(C)c2ccncc2)c1Br` (stereo not given), for which the “Percent Effect” value is 20.51% (30.3 µM, […]) and -71.89% (10 mM, 10 mM as filed; unlikely as a test dose).

For `CC(C)c1n[nH]c(C(=O)Nc2ccnn2C(C)C)c1Br`, the “Percent Effect” value (30 µM, 30.03 µM) was -7.131%.

For the compound `Cc1ccnc(NC(=O)c2[nH]nc(C(C)C)c2Br)c1`, the “Percent Effect” value by setting is: (30.3 µM, […]) 57.19%; (10 mM, 10 mM as filed; unlikely as a test dose) -20%.

Take `COc1ncccc1NC(=O)c1[nH]nc(C(C)C)c1Br`: the “Percent Effect” value (30 µM, 30.03 µM) is given as 7.14%.

On to `CC(C)c1n[nH]c(C(=O)Nc2ccccn2)c1Br`, for which the “Percent Effect” value runs as follows: (30.3 µM, […]) 50.04%; (10 mM, 10 mM as filed; unlikely as a test dose) -45.45%.

For the compound `CC(C)c1n[nH]c(C(=O)Nc2ccncc2)c1Br`, the “Percent Effect” value (30 µM, 30.03 µM) is on record as -10.71%.

On to `Cc1cccc(NC(=O)c2[nH]nc(C(C)C)c2Br)n1`, for which the “Percent Effect” value is, setting by setting: (30.3 µM, […]) 56.85%; (10 mM, 10 mM as filed; unlikely as a test dose) 8.768%.

On to `CCOC[C@]12COC[C@H]1CN(Cc1ccc(F)c(F)c1)C2.O=C(O)C(F)(F)F`, for which, for the setting “30.3 µM, […]”, the “Percent Effect” value amounted to 6.986%.

Turning to `CS(=O)(=O)N[C@H]1CN(C(=O)c2cscn2)[C@@H]2CCCO[C@H]12`, the “Percent Effect” value (30 µM, 30.03 µM) was 28.48%.

Turning to `CNC(=O)[C@H]1C[C@@H]2CN(C(=O)c3ccccn3)C[C@@H]2N1S(C)(=O)=O.O=C(O)C(F)(F)F`, the “Percent Effect” value (30.3 µM, […]) was -16.02%.
